# Screening data deposited in PubChem by National Center for Advancing Translational Sciences (NCATS).
# The list is not random: actives were taken first. Their share in the collection is about 19%.
# SW480 rereplic = induces DNA re-replication in SW480 colon adenocarcinoma cells; SW480 DNA re-replication, Hoechst DNA content imaging, 48 h; Potency, µM (top dose mostly 46.1 µM), for the others: at the highest dose re-replication activation, usual class: activators; 340,000 tested, 1.8% active; also: potency is read from the fitted curve at half-maximal effect; % of control where 0% means no effect; nearly all actives have a fitted effect of over 55% in size
#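 Cells (250 per well) received 23 nL compound or DMSO by pin tool and were kept 48 hr at 37 C, 5% CO2. Nuclei were then stained with Hoechst for 40 min and scanned for DNA content.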
# MCF10A rerep = DNA re-replication induction in MCF 10a cells. 350,000 tested, 2.9% active. Potency, µM (highest dose often 46.1 µM), without a hit: at the top dose activity, positive = re-replication, usual class: activators. MCF 10A DNA re-replication, Hoechst nuclear intensity, 48 h; also: potency is read from the fitted curve at half-maximal effect; % of control where 0% means no effect; nearly all actives have a fitted effect of over 50% in size
# TDP1 cell noCPT = qHTS for Inhibitors of human tyrosyl-DNA phosphodiesterase 1 (TDP1): qHTS in cells in absence of CPT; 420,000 tested, 15% active; Potency, µM (titrated, usually from 46.2 µM), for inactives: at the top dose activity change, negative = growth inhibition, actives largely listed as inhibitors; DT40 Tdp1-/- hTDP1 cells, no CPT, ATP luminescence, 48 h; also: potency is read from the fitted curve at half-maximal effect; % is scaled to controls: 0 for no effect and ±100 for the full control effect; nearly all actives have a fitted effect of over 55% in size
#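 A cellular qHTS used chicken DT40 cells lacking endogenous Tdp1 but carrying stably transfected human TDP1. Compounds were applied without camptothecin, and cell growth kinetics were judged by ATP-dependent luminescence after ≥48 hr.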
# IL1B secr inh = inflammasome signaling inhibition, IL-1 beta readout; activity change, % at 57.5 µM; 360,000 tested, 4.7% active; AID 743279; THP-1 LPS/ATP IL-1B secretion, AlphaLISA, 16 h; hits give low values; in the data active = activity change below about -50%; inconclusive = mostly about -30% to -49%; also: % is scaled to controls: 0 for no effect and ±100 for the full control effect
#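 Secreted IL-1B measured by AlphaLISA bead assay after 16 h compound exposure of THP-1 cells; compounds (final up to 57.5 uM) added 1 h before LPS (250 ng/mL) and ATP (1.25 mM) stimulation; lower signal means less secretion.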
# TDP1 cell CPT = DT40-hTDP1 cell growth loss with CPT; Potency, µM (doses to about 46.2 µM), for the others: at the top dose activity change, negative = growth inhibition, usual class: inhibitors; 420,000 tested, 12% active; chicken DT40 Tdp1-/-;hTDP1 cells + 20 nM CPT, ATP luminescence, 48 h; also: potency is read from the fitted curve at half-maximal effect; % is scaled to controls: 0 for no effect and ±100 for the full control effect; nearly all actives have a fitted effect of over 55% in size
#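 Cell growth measured by CellTiter-Glo luminescence after a minimum 48 h, 37 C compound exposure with 20 nM CPT in Tdp1-knockout DT40 cells stably expressing hTDP1, seeded 400/well; qHTS titration format.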
# BCR signal inh = blocks chronic active B-cell receptor signaling. ABC-DLBCL IkBa-CBG/CBR reporter, luminescence ratio, 4 h. Potency, µM (titrated, usually from 46.1 µM), for the others: at the top dose activity change, negative = inhibition, most hits filed as inhibitors. 340,000 tested, 0.05% active; active = well fitted inhibition curve with a large enough effect in the signal ratio, with a control signal flat, not every such curve was filed as active; inconclusive = small, poorly fitted or top-dose-only effect, or effect the other way, or a change in a side signal; the % refers to the signal ratio;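 also: potency is read from the fitted curve at half-maximal effect; plate controls were basal doxycycline-induced cells for no effect and cells given 10 µM MG132 for full effect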
#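 Doxycycline induced both beetle luciferases in TMD8 lymphoma cells; IKK-driven degradation limits the IkappaBalpha-fused green signal, while red luminescence normalises for cell number and nonspecific effects. Compounds tested up to 46 uM, 4 hrs.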
# * marks the source's active call; other numbers are inactive results; ? = inconclusive; . = no result shown; [ ] = another dose, or the depositor's remark. Unless noted, calls follow the shape of the dose curve; as a rule, active = well fitted curve in the direction sought with a large enough effect; inconclusive = small, poorly fitted or top-dose-only effect, or another doubt; inactive = no such curve, though single readings can be large; an effect the other way counts as inactive or inconclusive.
SMILES,SW480 rereplic,MCF10A rerep,TDP1 cell noCPT,IL1B secr inh,TDP1 cell CPT,BCR signal inh
CC(C)c1ccc(/C=N/NC(=O)c2ccccc2Cl)cc1,13µM*,5.8µM*,2.9µM*,-4,4.1µM*,?
CC(=O)NC(C)(c1ccccc1)c1nc(-c2cncnc2)cs1 (stereo not drawn),.,.,-5%,30,-11%,.
CC1CN(C(=S)Nc2cccc([N+](=O)[O-])c2)CC(C)O1 (stereo not drawn),-11%,?,1%,0,3%,3%
COc1cc(NC(=O)c2ccc(S(=O)(=O)N(C)C)cc2)cc(OC)c1OC,3%,-6%,-13%,?,-12%,-6%
Nc1ccn([C@@H]2O[C@H](C(=O)N[C@H](CO)Cc3ccccc3)[C@@H](O)[C@H]2O)c(=O)n1,.,.,4%,-15,9%,.
CC1=C(C(=O)N(C(C)C)C(C)C)CC(CC(=O)NC2CCCC2)C(=O)N1Cc1ccc(F)cc1 (stereo not drawn),.,.,4%,-4,6%,.
Cc1ccc(NC(=O)C2CC(=O)Nc3nc4ccccc4n32)c(C)c1 (stereo not drawn),18µM*,-19%,?,-1,-5%,2%
O=C(NC1C=CS(=O)(=O)C1)c1sc2ccccc2c1Cl (stereo not drawn),-2%,-4%,23µM*,-97*,?,?
CCN(Cc1ccc2c(c1)OCCO2)C(=O)CSc1nc(C)nc2sc(C)c(C)c12,-29%,?,?,?,?,?
CCCOc1ccc2ccccc2c1/C=N/n1c(C)nnc1-n1nc(C)cc1C,21µM*,10µM*,3.3µM*,12,3.3µM*,?
COc1cc(/C=N/NC(=O)c2nnn(-c3nonc3N)c2C)ccc1OCc1ccc(Cl)cc1,.,.,?,-6,?,.
COc1ccc2cc3[n+](cc2c1OC)CCc1cc2c(cc1-3)OCO2,-1%,-5%,2.3µM*,?,3.7µM*,?
OC(c1ccccc1)c1nc2ccccc2s1 (stereo not drawn),1%,1%,?,4,23µM*,0%
CC(=O)O[C@H]1C[C@@]2(C)[C@@H](C[C@@H](O)[C@H]3[C@@]4(C)CC[C@@H](O)[C@@H](C)[C@@H]4CC[C@@]32C)/C1=C(\CCC=C(C)C)C(=O)O,-74%,8%,?,-3,?,-5%
Cc1ccc2oc3c(c(=O)c2c1)C(c1cccc(O)c1)N(Cc1ccccc1Cl)C3=O (stereo not drawn),.,.,18µM*,.,?,.
COc1ccc(N(CC(=O)N2CCN(Cc3ccccc3)CC2)S(=O)(=O)c2ccccc2)cc1,-1%,4%,?,-7,?,1%
COc1ccc(CCN2C(=O)N[C@@H](C(C)C)C2=O)cc1,-6%,-9%,-2%,46,13%,4%
COc1ccc(-n2nc(C(=O)NCC(=O)NCCCN3CCOCC3)c3ccccc3c2=O)cc1,0%,9%,-12%,-17,-22%,6%
N[C@@](C(=O)O)(c1ccc(P(=O)(O)O)cc1)C1CC1,.,.,-8%,.,-3%,.
CC(O)(c1ccc(F)c(F)c1)c1nc(-c2ccc(S(C)(=O)=O)cc2)cs1 (stereo not drawn),.,.,16µM*,3,?,.
CSc1cccc(NC(=O)C2CCCN(S(=O)(=O)c3ccc(F)cc3)C2)c1 (stereo not drawn),2%,16%,8.2µM*,-15,10µM*,?
CCOc1ccc(CCNC(=O)c2sc3ncccc3c2-n2c(C)ccc2C)cc1,.,.,15µM*,.,13µM*,.
O=C(Nc1ccc(N2CCOCC2)c(S(=O)(=O)Nc2ccccc2Cl)c1)c1ccc(=O)[nH]n1,-10%,9%,16µM*,18,?,.
CN(C(=O)CSc1nnc(COc2ccccc2)o1)c1ccccc1,.,.,-14%,.,-17%,.
CCN(Cc1ccccc1)c1ccc(/C=N/NC(=S)NC(C)C)cc1,?,?,2.9µM*,-10,2.6µM*,?
SMILES,SW480 rereplic,MCF10A rerep,TDP1 cell noCPT,IL1B secr inh,TDP1 cell CPT,BCR signal inh
CCN1CCCC1CNc1ncnc2c1[nH]c1ccc(Cl)cc12 (stereo not drawn),-1%,?,?,-110*,?,?
Cn1nc(C(=O)NNC(=O)Cc2ccc(S(=O)(=O)N3CCOCC3)s2)c2ccccc2c1=O,-7%,7%,-12%,8,9%,.
O=C(CSc1ccc(-c2ccccc2)nn1)Nc1ccc2c(c1)OCCO2,4%,-1%,?,16,?,?
CCCn1c(=O)c2sccc2n2c(CCCC(=O)NC3CCN(Cc4ccccc4)CC3)nnc12,-19%,10%,-21%,16,-21%,?
CCCCNC(=S)Nc1ccc([N+](=O)[O-])cc1,-4%,18µM*,23µM*,-74*,?,3%
CC(Sc1nc(-c2ccccc2)cc(C(F)(F)F)n1)C(=O)Nc1sc2c(c1C(N)=O)CCC2 (stereo not drawn),-1%,5%,6%,11,1%,-1%
CCN(CC)CCn1c(NC(=O)c2ccc(C)cc2)nc2ccccc21,1%,2%,?,44,-19%,-1%
CCOC(=O)CN(C)C(=O)CCc1nnc(-c2ccc(-c3ccccc3)cc2)o1,0%,2%,?,9,?,-1%
CC(C)NC(=O)N(C)C[C@@H]1OCc2cn(nn2)CCCC(=O)N([C@H](C)CO)C[C@H]1C,.,.,-7%,14,-1%,.
CCOc1ccc(CNC(=O)C2CCN(Cc3cc4ccccc4n3Cc3ccccc3C)CC2)cc1,.,.,23µM*,.,13µM*,-8%
COC(=O)c1ccc(/C=N/NC(=O)c2ccccc2Cl)cc1,0%,0%,?,1,?,?
O=C1Nc2ccc(S(=O)(=O)N3CCCC3)c3ccc(S(=O)(=O)N4CCCC4)c1c23,12%,-2%,?,-4,8.2µM*,0%
Cc1ccccc1Nc1c(-c2ccccn2)nc2ccccn12,19%,?,8.2µM*,-23,9.2µM*,?
Cc1ccc(C)c(CC(=O)N2CCCC(c3cc(C(=O)Nc4ccccc4Cl)no3)C2)c1 (stereo not drawn),.,.,?,0,?,.
CCC(Oc1ccccc1)C(=O)Nc1cccc(OCc2cc(=O)n3cccc(C)c3n2)c1 (stereo not drawn),.,.,16µM*,.,23µM*,.
Cc1cc(C)cc(-n2cnc3cc(C(=O)NC4CCCCCC4)ccc32)c1,.,.,?,.,?,-4%
COc1cc(/C=N/NC(=O)C2CCN(CC(O)COCc3ccccc3)CC2)ccc1O (stereo not drawn),8%,4%,-1%,22,6%,1%
CCCCc1nc(Cl)c(C#N)c2c1CSC(C)(C)C2,?,23µM*,-20%,46,-17%,?
